# TbPYK inhibitor: qHTS of Trypanosoma Brucei Inhibitors. pyruvate kinase (Trypanosoma brucei), Q57TT1. TbPYK enzyme, Kinase-Glo Plus ATP luminescence, 45 min. Potency, µM (top dose mostly 76.8 µM), inactives show at the highest dose activity, negative = inhibition, most hits filed as inhibitors. 410,000 compounds, 0.12% hits. AID 624173, 2012; also: potency is read from the fitted curve at half-maximal effect; % is scaled to controls: 0 for no effect and ±100 for the full control effect; nearly all actives have a fitted effect of over 50% in size
#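 Readout: single end-point luminescence (Kinase-Glo Plus, 10 min). Reaction conditions were TbPYK/substrate plus 130 uM ADP, 45 min at RT, pH 7.2 TEA buffer. No-enzyme wells served as controls, and data were normalized before concentration-response fitting.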
# Shiga inhibitor: A qHTS for Small Molecule Inhibitors of Shiga Toxin | Vero cells, Shiga toxin protein synthesis inhibition reporter | inhibition, % at 38.7 µM | 290,000 compounds, 9.2% hits; in the data active = inhibition mostly above about 28%, no sharp cut-off; inactive = mostly below about 43%; also: 0% is about no effect
# FBPA Giardia inh: qHTS Assay for Inhibitors of Fructose-1,6-bisphosphate Aldolase from Giardia Lamblia | A8B2U2 | purified Giardia FBPA | Potency, µM (titrated, usually from 59.6 µM), inactives show at the highest dose activity, negative = inhibition, hits mostly inhibitors | 290,000 compounds, 0.71% hits; also: potency is read from the fitted curve at half-maximal effect; % is scaled to controls: 0 for no effect and ±100 for the full control effect; nearly all actives have a fitted effect of over 55% in size
#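 Giardia FBPA (40 nM reagent) was preincubated 10 min at RT with compound (up to 57.5 uM final), then substrate plus GAPDH/TPI/NAD/arsenate coupling system with diaphorase/resazurin was added; resorufin fluorescence (525/598 nm) was read after 20 min.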
# Cycloheximide cs: Cycloheximide Counterscreen for Small Molecule Inhibitors of Shiga Toxin; cell reporter, cycloheximide protein synthesis inhibition counterscreen; max response, %; 300,000 compounds, 12% hits; AID 2314, 2010; in the data active = max response mostly above about 13%, no sharp cut-off; inactive = mostly below about 14%; also: read at 38.3 µM for the half of the compounds with a filed dose; 0% is about no effect
# LmPK inh: qHTS Assay for Inhibitors of Leishmania Mexicana Pyruvate Kinase (LmPK) | Q27686 | purified LmPK, Kinase-Glo ATP luminescence, 1 h | Potency, µM (highest dose often 57.5 µM), without a hit: at the highest dose activity change, negative = inhibition, most hits filed as inhibitors | 290,000 compounds, 0.37% hits | AID 1721, 2009; also: potency is read from the fitted curve at half-maximal effect; % is scaled to controls: 0 for no effect and ±100 for the full control effect
# Target sequence (Q27686 whole entry, looked up): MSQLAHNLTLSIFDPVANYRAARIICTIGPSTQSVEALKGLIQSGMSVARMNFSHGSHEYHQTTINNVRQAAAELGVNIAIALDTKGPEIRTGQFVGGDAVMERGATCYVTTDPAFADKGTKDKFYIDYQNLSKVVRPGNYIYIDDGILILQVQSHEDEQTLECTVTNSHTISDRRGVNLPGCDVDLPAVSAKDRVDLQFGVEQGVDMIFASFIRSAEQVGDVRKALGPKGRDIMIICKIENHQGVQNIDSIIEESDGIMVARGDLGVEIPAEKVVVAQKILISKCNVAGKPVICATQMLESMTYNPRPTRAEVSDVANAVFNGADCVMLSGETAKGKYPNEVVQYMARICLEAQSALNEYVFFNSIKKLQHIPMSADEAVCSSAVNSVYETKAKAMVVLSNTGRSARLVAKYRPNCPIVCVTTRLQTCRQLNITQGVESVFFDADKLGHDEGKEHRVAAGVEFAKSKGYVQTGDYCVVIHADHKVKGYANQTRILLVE
#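 Pyruvate kinase activity monitored as ATP production (luciferase luminescence). Conditions: 0.1 nM enzyme, 0.5 mM PEP, 0.1 mM ADP, 1 h, RT; normalized against uninhibited and no-enzyme wells.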
# Sm TGR block: qHTS Assay for the Inhibitors of Schistosoma Mansoni Peroxiredoxins; 360,000 compounds, 3% hits; purified TGR, DTNB reduction, TNB absorbance 405 nm; Schistosoma mansoni thioredoxin glutathione reductase (TGR), Q962Y6; Potency, µM (titrated, usually from 114 µM), for the others: at the highest dose activity change, negative = inhibition, actives largely listed as inhibitors; also: potency is read from the fitted curve at half-maximal effect; % is scaled to controls: 0 for no effect and ±100 for the full control effect; nearly all actives have a fitted effect of over 60% in size
#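 First, TGR (20 nM dispensed) and NADPH were mixed with compound. Second, a 15 min room-temperature incubation followed. Third, further NADPH and then DTNB were added to start the reaction. Finally, TNB absorbance was monitored kinetically.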
# An asterisk follows results filed as active; i = inactive; ? = inconclusive; nt = no result shown; [ ] = remark or other dose. This excerpt belongs to a sample that is enriched for hits. Unless noted, calls follow the shape of the dose curve; as a rule, active = well fitted curve in the direction sought with a large enough effect; inconclusive = small, poorly fitted or top-dose-only effect, or another doubt; inactive = no such curve, though single readings can be large; an effect the other way counts as inactive or inconclusive.
SMILES,TbPYK inhibitor,Shiga inhibitor,FBPA Giardia inh,Cycloheximide cs,LmPK inh,Sm TGR block
CCOC(=O)C1CCN(/C=C2/C(=O)NC(=O)N(c3cccc(C)c3C)C2=O)CC1,2%,-3,1%,-1,0%,8.9µM*
O=C(Nc1ccc(Br)cc1)Nc1ccccc1F,2%,107*,0%,50*,?,4%
Cc1cccc(N=C2NN=C(c3ccccc3F)CS2)c1C,-5%,51*,3%,34*,2%,-8%
CN(C)C(=O)c1cc(C(=O)c2ccc(F)cc2C(F)(F)F)c[nH]1,2%,18,10%,4,1%,11%
CS(=O)(=O)c1ccc([C@H](O)[C@H](CO)NC(=O)C(Cl)Cl)cc1,-7%[33.2 µM],nt,1%[21.7 µM],nt,nt,nt
O=C(Cc1ccccc1)Nc1ccc2c(c1)CCC2,-7%,105*,-7%,39*,-3%,-4%
N#Cc1nc(-c2cccc(Cl)c2)oc1NCc1cccnc1,-1%,46*,2%,26,2%,-23%
Cc1ccc(-c2csc3ncnc(NCCC(=O)O)c23)cc1C,-1%,-12,10%,-1,-1%,8%
COc1ccc(-c2cc3nc[nH]c(=O)c3s2)cc1,-11%,67,0%,35*,-17%,8%
CS(=O)(=O)c1ccc(C(=O)NCCN2C(=O)S/C(=C\c3cccnc3)C2=O)cc1[N+](=O)[O-],-4%,8,-9%,31*,0%,8.9µM*
CC(Cc1ccccc1)NC(=O)c1ccc([N+](=O)[O-])cc1 (configuration not stated),-3%,61*,1%,30*,-7%,0%
COc1ccc(CC(=O)Nc2ccc(OC)nc2)cc1,22%,-5,-3%,-1,-2%,4%
COC(=O)c1ccc(-n2c(C)cc(C(=O)CSc3ccc(NC(C)=O)cc3)c2C)cc1,-17%,-7,-4%,-3,2%,-17%
CC(C)c1ccc(NC(=O)C2CCN(C(=O)[C@@H]3Cc4ccccc4CN3)CC2)cc1,6%,46*,-21%,23*,0%,-1%
O=C(COc1ccccc1Cl)c1ccc[nH]1,6%,57,-13%,30*,10%,-5%
CCC(C)NC(=O)/C=C1\Sc2ccccc2NC1=O (configuration not stated),-12%,40,0%,13*,2%,-11%
N#C/C(=C\c1ccc(OCCN2CCOCC2)cc1)C(=O)Nc1ccccc1,-4%,17,-2%,20*,-2%,0%
Cc1ccccc1NC(=O)c1cc(=O)c2ccccc2o1,-16%,30,1%,16,-1%,3%
CCCOc1cccc(-c2cc(C(=O)N/N=C/c3cccnc3)c3ccccc3n2)c1,0%,76*,nt,30*,-3%,-5%
COc1cc(NS(=O)(=O)c2ccc(N)cc2)nc(C)n1,-3%,nt,nt,nt,nt,nt
O=C1OC(c2ccc(Br)cc2)=N/C1=C\N1CCCCC1,-2%,66*,0%,23*,4%,-30%
CCOc1ccc(-n2nc3ccc(N)cc3n2)cc1,3%,31*,2%,36*,-4%,-8%
O=C(NCc1ccccn1)[C@@H]1CCCN1C(=O)[C@@H]1CCCN1C(=O)c1c(F)cccc1F,4%,nt,nt,nt,nt,nt
C=CCCC(=O)N1CCCC(Cc2cccc(Cl)c2)(C(=O)OCC)C1 (configuration not stated),-2%,-35,8%,9,4%,?
Cc1cccc(C(=O)N2CCCC(N3CCN(Cc4ccc5c(c4)OCO5)CC3)C2)n1 (configuration not stated),3%,35,-7%,25*,-5%,0%
SMILES,TbPYK inhibitor,Shiga inhibitor,FBPA Giardia inh,Cycloheximide cs,LmPK inh,Sm TGR block
O=C(c1ccccc1)c1ncc[nH]1,2%,36,-3%,19*,-9%,-3%
COC(=O)c1ccc(CSc2ccc3nnc(-c4cccnc4)n3n2)o1,nt,-8,9%,-2,5%,40µM*
Cc1ccc(C(=O)NNC(=S)NC(=O)c2ccccc2)cc1,-12%,nt,nt,nt,nt,nt
Cc1ccccc1NC1c2ccccc2C(=O)N1Cc1ccco1 (configuration not stated),-12%,-6,-12%,-3,12%,20µM*
COC(=O)CN(C)C(=O)c1cccc(OC2CCN(S(=O)(=O)N(C)C)CC2)c1,-14%,2,7%,3,0%,-3%
CC(=O)Nc1ccc(S(=O)(=O)N(C)CC(=O)OCC(=O)N2CCN(C(=O)c3ccco3)CC2)cc1,-5%,nt,nt,nt,nt,50µM*
COc1ccc(-c2nc(C#N)c(NCc3ccccc3Cl)o2)cc1,5%,11,5%,21,0%,-1%
Cc1cc(C)cc(Cn2c3ccc(NC(=O)NCc4ccc(F)cc4)cc3c(=O)n2C)c1,0%,nt,nt,nt,nt,nt
S=c1[nH]nc(COc2ccccc2)n1C1CCCCC1,?,-8,17%,-4,13µM*,0%
O=C(NCc1ccc(F)cc1)c1cc2n(n1)CCCN(Cc1ccc(F)cc1)C2=O,-2%,nt,nt,nt,nt,-10%
Cc1cccc(C(=O)NNC(=O)C2CCCCC2)c1O,-8%,nt,nt,nt,nt,nt
CC(C)=CCCC(C)CN1CCC(n2nccc2NC(=O)C2CCCC2)CC1 (configuration not stated),3%,-17,3%,-2,-1%,-5%
C/C(=N\Nc1nc2ccccc2s1)c1ccc2c(c1)OCO2,-3%,70*,-4%,54*,4%,-6%
C[C@]12CCC3c4ccc(O)cc4CCC3C1CCC2OC(=O)CCC1CCCC1 (some centres not stated),nt,nt,-4%,nt,nt,nt
CCc1cccc2c(C(=O)CCl)c[nH]c12,-5%,-24,3%,3,-1%,7.9µM*
Cc1ccc(C)c(NC(=S)NNC(=O)c2sccc2C)c1,-6%,121*,-12%,29*,-14%,0%
CCc1ccc2nc(N(Cc3cccnc3)C(=O)c3cccs3)sc2c1,3%,nt,nt,nt,nt,7%
CC(=O)Nc1ccc(S(=O)(=O)N2CCN(Cc3cccnc3)CC2)cc1,-1%,-4,?,-3,-5%,-32%
CC(=O)Cc1nsc(Nc2ccccc2)n1,-3%,20,2%,12,4%,-3%
CSc1nnc(N2C(=O)C(O)=C(C(=O)c3ccco3)C2c2cccc(Cl)c2)s1 (configuration not stated),1%,22,nt,34*,1%,8.9µM*
N=C1SCC(=O)N1c1nc(-c2ccccc2)cs1,3%,41,-1%,21*,3%,-23%
Cc1ccc(-c2csc3ncnc(SCC(=O)NCC4CCCO4)c23)cc1 (configuration not stated),0%,nt,nt,nt,nt,-8%

# Assay outcomes: PubChem BioAssay, National Center for Advancing Translational Sciences (NCATS)
